Screens from PubChem.
Most compounds without a hit are left out; they make up all but 19% or so of the library.
IL1B secr inh: qHTS for Inhibitors of Inflammasome Signaling: IL-1-beta AlphaLISA Primary Screen; activity change, % at 57.5 µM; THP-1 LPS/ATP IL-1B secretion, AlphaLISA, 16 h; active compounds read low; 360,000 tested, 4.7% active; AID 743279, 2014; in the data active = activity change below about -50%; inconclusive = mostly about -30% to -49%
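THP-1 cells pretreated 1 hr with compounds (up to 57.5 uM final), then stimulated with LPS (250 ng/mL final) plus ATP (1.25 mM final); secreted IL-1B measured by AlphaLISA after 16 hr, decreased signal indicating inhibition.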
TDP1 cell CPT: qHTS for Inhibitors of human tyrosyl-DNA phosphodiesterase 1 (TDP1): qHTS in cells in presence of CPT; 420,000 tested, 12% active; chicken DT40 Tdp1-/-;hTDP1 cells + 20 nM CPT, ATP luminescence, 48 h; Potency, µM (highest dose often 46.2 µM), actives largely listed as inhibitors; also: nearly all actives have a fitted effect of over 55% in size
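Chicken DT40 Tdp1-/- cells stably complemented with human TDP1 were seeded at 400 cells/well in medium containing 20 nM camptothecin, exposed to pin-transferred compounds, and grown at 37 °C for at least 48 hr. Viability was read as ATP luminescence.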
HT1080-NT tox: qHTS for induction of synthetic lethality in tumor cells producing 2HG: qHTS for the HT-1080-NT fibrosarcoma cell line | HT-1080-NT fibrosarcoma viability, CellTiter-Glo ATP luminescence, 48 h | Potency, µM (series often up to 46.1 µM), usual class: cytotoxic | 360,000 tested, 1.6% active;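 also: NT is the 2HG producing partner of a matched IDH1 knockdown line; nearly all actives have a fitted effect of over 55% in size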
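750 cells/well, RPMI + 5% FBS; 2 h settle, compound pin-transfer, 48 h at 37 degrees C. CellTiter-Glo 10 min RT, luminescence. Normalized to DMSO and media-only wells.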
HT1080 IDH1KD tx: qHTS for induction of synthetic lethality in tumor cells producing 2HG: qHTS for the HT-1080-IDH1KD cell line. HT-1080 IDH1 knockdown viability, ATP luminescence, 48 h. Potency, µM (top dose mostly 46.1 µM), actives largely listed as cytotoxic. 360,000 tested, 2% active
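Using the IDH1-knockdown HT-1080 line run in the same batch and compound series as the NT line, viability after 48 h at 37 °C was determined by CellTiter-Glo luminescence and expressed as % activity.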
DT40 TDP1 no CPT: qHTS for Inhibitors of human tyrosyl-DNA phosphodiesterase 1 (TDP1): qHTS in cells in absence of CPT; DT40 Tdp1-/- hTDP1 cells, no CPT, ATP luminescence, 48 h; Potency, µM (doses to about 46.2 µM), most hits filed as inhibitors; 420,000 tested, 15% active; also: nearly all actives have a fitted effect of over 55% in size
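Seeded 400 DT40-hTDP1 cells/well (vehicle DMSO, no 20 nM CPT); pinned compounds; ≥48 hr at 37 °C; CellTiter-Glo luminescence as viability measure.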
Of the large screens only hits and unclear results are named; the others gave an inactive call. Unless noted, calls follow the shape of the dose curve; as a rule, active = well fitted curve in the direction sought with a large enough effect; inconclusive = small, poorly fitted or top-dose-only effect, or another doubt; inactive = no such curve, though single readings can be large; an effect the other way counts as inactive or inconclusive.

Cc1ccc(CNC(=O)Cn2c(=O)n(-c3ccc(C)cc3)c(=O)c3c2c2cc(C)ccc2n3C)cc1	none (no result: IL1B secr inh, HT1080-NT tox, HT1080 IDH1KD tx)
CC1(C)Oc2ccc3ccc(=O)oc3c2/C(=C/Nc2ccc(O)cc2)C1=O	IL1B secr inh -81, HT1080-NT tox inconclusive, DT40 TDP1 no CPT inconclusive
C=CCn1cccc(C(=O)Nc2ccc(C)c(C)c2)c1=O	IL1B secr inh -78.3
Cc1cccc2sc(NC(=O)CCn3cccc3)nc12	IL1B secr inh -51.9
Cc1ccc(N(C)S(=O)(=O)c2cccc(C(=O)OCC(=O)c3c(N)n(C)c(=O)n(C)c3=O)c2)cc1	TDP1 cell CPT inconclusive, DT40 TDP1 no CPT 18µM
CCN(CC)C(=O)N1c2ccccc2CC(N(CC)CC)c2ccccc21 (centres undefined)	TDP1 cell CPT 7.31µM, DT40 TDP1 no CPT 5.8µM
Cc1cc(NC(=O)CSc2nc3sc(C)c(C)c3c(=O)n2C2CCCC2)no1	TDP1 cell CPT 9.2µM
COCCn1nnnc1C(c1ccccn1)N1CCN(c2cc(Cl)ccc2C)CC1 (centres undefined)	TDP1 cell CPT inconclusive, DT40 TDP1 no CPT inconclusive
N#Cc1ccc(C(=O)OCC(=O)N2CCOCC2)cc1	none
CC(OC(=O)Cc1ccc(F)cc1)C(=O)NCc1ccc2c(c1)OCO2 (centres undefined)	none
COc1ccccc1-c1nn2c(=O)cc(C)nc2s1	none
CC(C)(C)c1ccc(C(=O)NC(=S)N2CCCCCC2)cc1	TDP1 cell CPT 18µM, HT1080-NT tox inconclusive, HT1080 IDH1KD tx inconclusive, DT40 TDP1 no CPT 13µM
CC(NC(=O)CCNC(=O)c1ccccc1Cl)C1CC2CCC1C2 (centres undefined)	none
Cc1c(C(=O)N(C)Cc2ccc(F)cc2)sc(=O)n1Cc1ccccc1C#N	TDP1 cell CPT 23.1µM, DT40 TDP1 no CPT 16.4µM
COc1ccc(CNC(=O)C2CCCN(S(=O)(=O)c3cccc4nsnc34)C2)cc1 (centres undefined)	DT40 TDP1 no CPT 23µM
O=C(Cc1ccc(F)cc1)N1CCC2(CC1)NCCc1[nH]cnc12	none
Cc1ccccc1NC(=O)C(C)OC(=O)C1CC(=O)N(Cc2ccco2)C1 (centres undefined)	none
OC(CNCCc1ccc(C(F)(F)F)cc1)COc1ccc2ccccc2c1 (centres undefined)	IL1B secr inh -101.3, TDP1 cell CPT inconclusive
CC(C)Cc1nnc(NC(=O)CCC(=O)N2CC(C)CC(C)C2)s1 (centres undefined)	none
COc1cc2c(cc1OC)CN(Cc1cc(=O)oc3c(C)c(C)ccc13)CC2	TDP1 cell CPT inconclusive, DT40 TDP1 no CPT 20.6µM
O=C1NC[C@@H](c2ccccc2)OC(=O)[C@H](Cc2ccc(F)cc2)C/C=C\C[C@@H]1CC(=O)N(CCO)Cc1ccccc1	IL1B secr inh inconclusive, TDP1 cell CPT inconclusive, HT1080 IDH1KD tx inconclusive, DT40 TDP1 no CPT 23µM
O=C(N/N=C/c1cn(Cc2ccccc2)c2ccccc12)c1cc(O)cc(O)c1	IL1B secr inh inconclusive, HT1080 IDH1KD tx inconclusive
Cc1nc2c(OCc3cc(Cl)cc(Cl)c3)cccn2c1N(C)C(=O)CCC1CCCC1	IL1B secr inh -67, TDP1 cell CPT inconclusive, HT1080-NT tox inconclusive, HT1080 IDH1KD tx inconclusive, DT40 TDP1 no CPT inconclusive
COc1cccc(C(=O)COC(=O)CCCC(=O)NC2CCCCC2)c1	none
CCOC(=O)C1CCN(c2c([N+](=O)[O-])c(C(Cl)Cl)nn2-c2ccccc2)CC1	TDP1 cell CPT inconclusive, DT40 TDP1 no CPT inconclusive
O=S1(=O)CC(N2CCCC2)CN1Cc1ccc(F)cc1 (centres undefined)	none
O=C1C=C(NCc2ccc(Cl)cc2)CC(c2ccco2)C1 (centres undefined)	TDP1 cell CPT 23.1µM, HT1080 IDH1KD tx inconclusive, DT40 TDP1 no CPT inconclusive
Cc1ccc(N(CC(O)CN2CCCCC2)S(=O)(=O)c2ccccc2[N+](=O)[O-])cc1 (centres undefined)	IL1B secr inh inconclusive
COc1ccccc1Nc1nc(N)nc(CN2CCCCC2)n1	none
O=C(NCc1cccc(F)c1)c1cccc(NC(=O)c2nsc3ccccc23)c1	TDP1 cell CPT 23µM, DT40 TDP1 no CPT 23µM (no result: IL1B secr inh, HT1080-NT tox, HT1080 IDH1KD tx)
CC(C)CC1C(=O)N(Cc2cn(CC3CCCCC3)nn2)CCS(=O)(=O)N1Cc1ccc(-c2ccc(Cl)c(Cl)c2)cc1 (centres undefined)	TDP1 cell CPT inconclusive, HT1080-NT tox inconclusive, DT40 TDP1 no CPT 16µM
O=C(C1CCN(S(=O)(=O)c2ccccc2)CC1)N1CCN(Cc2ccccc2)CC1	TDP1 cell CPT inconclusive, DT40 TDP1 no CPT inconclusive
CC(C)C1C(=O)N(Cc2cn(CCC3OCCCO3)nn2)CCS(=O)(=O)N1Cc1ccc(-c2ccc(Cl)cc2)cc1 (centres undefined)	TDP1 cell CPT inconclusive, DT40 TDP1 no CPT 23µM
COc1ccc(C2=CC(c3cccc(C)c3)n3nnnc3N2)cc1 (centres undefined)	TDP1 cell CPT inconclusive, DT40 TDP1 no CPT 16µM (no result: IL1B secr inh, HT1080-NT tox, HT1080 IDH1KD tx)
CCCC[N+](CC#CCO)(CC#Cc1ccccc1)CCCC	TDP1 cell CPT inconclusive, DT40 TDP1 no CPT 9.2µM
COc1ccc(CCNC(=S)NCCc2ccc(OC)c(OC)c2)cc1OC	TDP1 cell CPT inconclusive, DT40 TDP1 no CPT inconclusive
Cc1ccccc1CCN(C(=O)c1csnn1)C(C(=O)NC1CCCC1)c1ccco1 (centres undefined)	TDP1 cell CPT 23µM, DT40 TDP1 no CPT inconclusive
N#Cc1cccc(N=c2ssnc2Cl)c1	TDP1 cell CPT 3.3µM, DT40 TDP1 no CPT 6.5µM
O=[N+]([O-])c1ccc2c(OCc3nnc(-c4ccccc4Br)o3)ncnc2c1	TDP1 cell CPT inconclusive, HT1080-NT tox inconclusive, HT1080 IDH1KD tx inconclusive, DT40 TDP1 no CPT 13µM
CCOC(=O)/C(Sc1nc(-c2ccccc2)cc(-c2ccccc2)c1C#N)=C(\C)O	DT40 TDP1 no CPT 29µM
Cn1ncc([N+](=O)[O-])c1C(=O)N1CCCCCC1	none
O=C(Cc1ccccc1F)Nc1nc(-c2ccc(F)c(F)c2)cs1	IL1B secr inh -89.7, TDP1 cell CPT 5.17µM, HT1080-NT tox inconclusive, HT1080 IDH1KD tx inconclusive, DT40 TDP1 no CPT 2.06µM
CN1OC[C@@H]2CN(S(=O)(=O)c3cccc(C(F)(F)F)c3)[C@H](c3ccc(N4CCCCC4)cc3)C[C@@H]21	TDP1 cell CPT inconclusive, DT40 TDP1 no CPT inconclusive
COc1ccc(CN2C(=O)c3ccccc3C2=O)cc1	none
CCCc1nnc(SCC(=O)N2CCCCC2C)n1CCOC (centres undefined)	DT40 TDP1 no CPT inconclusive
C/C(=N\OCC(=O)OCC(=O)NCc1ccccc1)c1ccc2c(c1)OCO2	HT1080-NT tox inconclusive, DT40 TDP1 no CPT inconclusive
Cc1ccc(CS(=O)Cc2ccc(C(=O)NCc3ccc4c(c3)OCO4)o2)cc1 (centres undefined)	TDP1 cell CPT inconclusive
O=C(NCCN1CCCCC1)Nc1cccc(F)c1	none
CC(=O)N1CCCC(N2CCN(c3cccc(C(F)(F)F)c3)CC2)C1 (centres undefined)	none
CCc1ccccc1NC(=O)CSc1nnc(-c2cc(C)[nH]n2)n1N	none
